Compound activity deposited in PubChem by Sanford-Burnham Center for Chemical Genomics.
MPTP block: inhibitors of mitochondrial permeability transition pore; isolated mouse mitochondria, Ca2+ swelling absorbance, 30 min; inhibition, % at 10 µM; 1.4% of 360,000 active; AID 602449;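 active = inhibition of 50% or more, scaled per plate between neutral and stimulator controls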;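 also: 0% = DMSO wells given calcium and 100% = 1 mM EGTA wells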
MIN6 prolif-1: MIN6 beta-cell proliferation induction | MIN6 cells proliferation, ATPlite luminescence, 48 h; cells starved in 0.2% serum; 100% = growth in 10% serum | proliferation, % at 10 µM | 0.29% of 330,000 active | AID 2380;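 active = compounds whose signal lies at least 3.5 SD above the mean of all wells on their plate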;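 also: 0% = DMSO-treated cells in low-serum medium and 100% = 10% serum control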
FAS TE block: blocks the thioesterase domain of human fatty acid synthase | P49327 | recombinant FAS-TE, OMFH fluorogenic substrate, fluorescence endpoint | inhibition, % at 15 µM | 0.67% of 360,000 active | AID 602261;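 active = compounds whose normalised, plate-corrected inhibition of enzyme fluorescence in the single-dose primary screen is 50% or more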;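 also: 0% = DMSO with enzyme and 100% = substrate without enzyme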
GRIN3A LBD mod: modulates the human NR3A ligand-binding domain; NR3A LBD differential scanning fluorimetry, Tm shift; 0% = protein alone, 100% = glycine-bound protein; Tm shift relative to glycine control, % at 25 µM; 2.5% of 340,000 active; AID 1259313;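 active = melting temperature shift of at least 10% of the positive control shift, at one fixed dose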
pCIP destab: p/CIP protein destabilization. Q05BA5. decrease of EGFP signal, % at 10 µM. F442A p/CIP-EGFP cells, EGFP fluorescence, 16 h. 0.01% of 290,000 active;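 active = EGFP signal decrease of at least 30% at 10 µM or well 3 SD below plate mean, unless failing retest; inactive = the rest, including hits failing retest or dose response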
MIN6 prolif-2: MIN6 beta-cell replication induction, confirmed; shares compounds with MIN6 prolif-1; MIN6 beta-cell proliferation, ATPlite luminescence, 48 h; cells kept in 0.2% serum; scaled between 0.2% and 10% serum; proliferation increase, % at 50 µM; 920 tested, under 10 active; AID 463095;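 active = proliferation increase above 40% at any of the four tested concentrations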
* marks the source's active call; other numbers are inactive results; · = not tested or not shown. In the library only some 4.1% were active in any assay of this set; here they are far more common.

SMILES | MPTP block | MIN6 prolif-1 | FAS TE block | GRIN3A LBD mod | pCIP destab | MIN6 prolif-2
Cc1c(C(c2cccc([N+](=O)[O-])c2O)c2c(C)n(C)n(-c3ccccc3)c2=O)c(=O)n(-c2ccccc2)n1C | -4 | -1 | -4 | 3 | -11 | ·
Cc1ccc(NC(=O)C2(C)CCN2C(=O)Cc2ccccc2)cc1C (stereo not given) | 0 | · | 0 | · | · | ·
O=C(Nc1ccc(-c2ccco2)cc1)C1CCCN(Cc2ccc(CO)o2)C1 (stereo not given) | 0 | 11* | -8 | 1 | -2 | -6
CC(NC(N)=O)C(=O)Nc1ccc(Cl)c(S(=O)(=O)Nc2ccc(Cl)cc2)c1 (stereo not given) | -2 | -2 | -9 | 2 | -1 | ·
CN(c1ccc(OCC(=O)OCC(=O)Nc2ccc(F)cc2)cc1)S(=O)(=O)c1ccc(Cl)cc1 | 8 | 0 | 17 | 5 | -2 | ·
Cc1cccc(NC(=O)C2CCN(C(=O)[C@@H]3Cc4ccccc4CN3)CC2)c1 | -1 | 5.2* | -4 | 0 | 0 | -4
Cc1cc(Nc2ccccc2)n(-c2cccc(Cl)c2)n1 | 4 | -1 | 8 | 2 | -21 | ·
Cc1cc(NC(=O)c2ccc3c(c2)OCCO3)ccc1NC(=O)c1ccco1 | 0 | -4 | -3 | 1 | -6 | ·
COCCn1c(SCCCc2ccccc2)nc2c1c(=O)[nH]c(=O)n2C | -2 | 5.5* | -5 | -1 | -12 | -5
COc1ccc(C2=Nn3c(nnc3-c3ccccc3C(F)(F)F)SC2)cc1OC1CCOC1 (stereo not given) | 0 | 8.8* | 6 | 1 | · | -6
C=CCNC(=O)c1ccccc1NC(=O)COc1ccccc1 | 2 | 8.4* | 0 | 0 | -2 | 1
CN(C)c1ccc(-c2[nH][nH]c(=O)c2NC(=O)c2ccc3ccccc3n2)cc1 | -1 | · | 26 | · | · | ·
Cc1ccc(CNC(=O)c2ccc(N(C)C)cc2)cc1 | -1 | -1 | 0 | -1 | -19 | ·
CCN(CC)CCOCCn1c(C)ccc1C | -1 | · | -6 | 0 | · | ·
Cc1c(C(=O)Nc2ccccc2)sc2nc(-c3ccccc3)cn12 | 4 | -3 | 19 | 26* | -8 | ·
CC(=O)c1c(C)nc2cc(Cl)ccc2c1N | -3 | 5.5* | -10 | -2 | -2 | 6
COc1ccc(C2CC(c3cccc(OC)c3)n3nc(N)nc3N2)cc1 (stereo not given) | -2 | 9.1* | -1 | 0 | -3 | 2
O=C1NC[C@H](CCCCN2C[C@H](Cc3ccccc3)N(Cc3ccccc3)C(=O)C2=O)N(CCc2ccccc2)C1=O | 1 | · | -4 | · | · | ·
CCCC(=O)N(CCN(C(=O)CCC)c1ccccc1)c1ccccc1 | 2 | 8.8* | -6 | -3 | 3 | -3
NS(=O)(=O)c1ccc(CNC(=O)c2cc(=O)[nH]c3ccccc23)cc1 | 0 | 6.5* | -5 | 1 | -11 | 0
COc1cccc(/C=N/NC(=O)CO/N=C(\C)c2cccs2)c1OC | 1 | 4.6* | 4 | -1 | 0 | 0
Fc1ccc(C2=CC(c3ccco3)n3ncnc3N2)cc1 (stereo not given) | 2 | -1 | -16 | -2 | 2 | ·
CCN1CCN(c2nc(Nc3ccc(C)c(C)c3)nc(N)c2[N+](=O)[O-])CC1 | 40 | 0.0* | 4 | -1 | 1 | -6
CCN(CC)S(=O)(=O)c1ccc(Oc2ccccc2OC)cc1 | 0 | -3 | 13 | -2 | -4 | ·
CCn1cc(CN(C)S(=O)(=O)c2cccc([N+](=O)[O-])c2)cn1 | -1 | 7.2* | 1 | 0 | 3 | -1
SMILES | MPTP block | MIN6 prolif-1 | FAS TE block | GRIN3A LBD mod | pCIP destab | MIN6 prolif-2
Nc1ccc(-c2nnnn2-c2ccc(N)cc2)cc1 | 0 | 5.3* | -3 | -1 | 5 | -3
O=C(NC(=S)Nc1ccccc1N1CCCC1)c1ccc(-c2cccc([N+](=O)[O-])c2)o1 | 0 | 6 | 22 | -4 | -11 | ·
C/C=C/c1cccc(-c2nc(C(=O)NC3CCCC3)cc3c2[C@@H](CCO)N(S(=O)C(C)(C)C)C3)c1 (stereo not given in full) | 1 | · | -4 | · | · | ·
O=C(NCc1ccc(F)cc1)c1ccc2c(=O)n3c(nc2c1)CCCCC3 | 0 | -3 | 4 | 2 | -8 | ·
c1cc(-c2nnc3sc(C4CCCCC4)nn23)ccn1 | -2 | 9.0* | 0 | -3 | -4 | 3
O/C(=C\c1ccc2ccccc2n1)c1ccc(O)cc1O | 1 | -5 | -5 | 35* | -23 | ·
Nc1ccn([C@@H]2O[C@H](CNCc3ccc(OCC(=O)Nc4nccs4)cc3)[C@@H](O)[C@H]2O)c(=O)n1 | 0 | · | -6 | · | · | ·
Cc1cccc(C)c1N1C(=O)c2ccccc2NC(=O)C1C(=O)NCCc1ccccc1F (stereo not given) | -1 | · | · | · | · | ·
C=CCn1c(-c2ccccc2)nc2nc3ccccc3nc21 | -3 | 1 | -2 | 1 | -4 | ·
OC[C@@H]1CN(Cc2ccccc2)C[C@H](n2cnc3c(NCc4ccncc4)ncnc32)O1 | -1 | · | -4 | · | · | ·
Cc1ccc(S(=O)(=O)N2CCOC23CCN(C(=O)c2ccccc2Br)CC3)cc1 | 0 | 13* | 2 | 2 | -11 | -6
S=C(NCCN1CCOCC1)N/N=C/c1cccs1 | -1 | 10* | 1 | 2 | 3 | -6
O=C(CSCc1c(Cl)cccc1Cl)NCc1ccco1 | 3 | 9.2* | 5 | 0 | -3 | -3
Cc1ccc(OCC(=O)N/N=C\c2ccc(C)o2)c(C)c1 | 2 | -1 | -2 | 0 | 16 | ·
CCN(CC)S(=O)(=O)c1ccc(N2CCOCC2)c(NC(=O)c2c3c(nc4ccccc24)CCC3)c1 | 0 | 7.6* | -8 | -1 | -13 | -1
COC(=O)c1ccc(CO/N=C/c2ccc(OC)cc2OC)cc1 | 1 | 8.0* | 22 | 0 | -6 | 0
COC(=O)c1ccc(OC)c(OC2CCCC2)c1 | 1 | 6.6* | -2 | 0 | 1 | 3
CCOc1ccc(NC(=O)CN(C)C(=O)c2cc(S(=O)(=O)N3CCCCC3)ccc2C)cc1OCC | -2 | 12* | -1 | 1 | · | 5
Cc1sc2ncnc(N3CCN(Cc4ccccc4)CC3)c2c1-c1ccc(F)cc1 | 0 | -4 | 28 | 0 | 0 | ·
Cc1nn(-c2ccccc2)c2sc(-c3nnc(SCC(=O)O)o3)cc12 | 2 | 5.1* | -4 | 0 | 9 | -2
CCC(=O)Nc1ccc(NC(=S)NC(=O)c2cc3ccccc3o2)cc1 | 3 | 0.0* | -1 | -9 | -5 | -1
Cc1ccc(C(=O)COC(=O)CCS(=O)(=O)c2ccccc2)cc1[N+](=O)[O-] | 1 | -3 | 8 | -3 | · | ·
CCNS(=O)(=O)c1ccc(NC(=O)c2cccnc2)cc1 | 0 | 11* | -3 | 3 | -9 | -2
CC(C)(C)C(=O)Nc1ccc(C(=O)N/N=C/c2ccccc2OC(=O)c2ccccc2)cc1 | 1 | -3 | 29 | -1 | -8 | ·
CCC1C(c2ccccc2)=CCC(C(=O)O)C1C (stereo not given) | 0 | · | -8 | -1 | · | ·
